Measurements: PMC4336329 (PLoS ONE, 2015)
The campaign covered roughly 310,000 compounds. About 2,200 (0.71%) showed an effect of 50% or more. The effect is printed as a negative number. Many of the other results were omitted from the sample, so strong results are more common in it than they were.

target: human ether-à-go-go-related gene (hERG) potassium channel (human, UniProt Q12809); test: primary screen, population patch clamp on CHO cells stably expressing hERG; higher = less effect of the substance
Sequence (Q12809 whole entry, looked up): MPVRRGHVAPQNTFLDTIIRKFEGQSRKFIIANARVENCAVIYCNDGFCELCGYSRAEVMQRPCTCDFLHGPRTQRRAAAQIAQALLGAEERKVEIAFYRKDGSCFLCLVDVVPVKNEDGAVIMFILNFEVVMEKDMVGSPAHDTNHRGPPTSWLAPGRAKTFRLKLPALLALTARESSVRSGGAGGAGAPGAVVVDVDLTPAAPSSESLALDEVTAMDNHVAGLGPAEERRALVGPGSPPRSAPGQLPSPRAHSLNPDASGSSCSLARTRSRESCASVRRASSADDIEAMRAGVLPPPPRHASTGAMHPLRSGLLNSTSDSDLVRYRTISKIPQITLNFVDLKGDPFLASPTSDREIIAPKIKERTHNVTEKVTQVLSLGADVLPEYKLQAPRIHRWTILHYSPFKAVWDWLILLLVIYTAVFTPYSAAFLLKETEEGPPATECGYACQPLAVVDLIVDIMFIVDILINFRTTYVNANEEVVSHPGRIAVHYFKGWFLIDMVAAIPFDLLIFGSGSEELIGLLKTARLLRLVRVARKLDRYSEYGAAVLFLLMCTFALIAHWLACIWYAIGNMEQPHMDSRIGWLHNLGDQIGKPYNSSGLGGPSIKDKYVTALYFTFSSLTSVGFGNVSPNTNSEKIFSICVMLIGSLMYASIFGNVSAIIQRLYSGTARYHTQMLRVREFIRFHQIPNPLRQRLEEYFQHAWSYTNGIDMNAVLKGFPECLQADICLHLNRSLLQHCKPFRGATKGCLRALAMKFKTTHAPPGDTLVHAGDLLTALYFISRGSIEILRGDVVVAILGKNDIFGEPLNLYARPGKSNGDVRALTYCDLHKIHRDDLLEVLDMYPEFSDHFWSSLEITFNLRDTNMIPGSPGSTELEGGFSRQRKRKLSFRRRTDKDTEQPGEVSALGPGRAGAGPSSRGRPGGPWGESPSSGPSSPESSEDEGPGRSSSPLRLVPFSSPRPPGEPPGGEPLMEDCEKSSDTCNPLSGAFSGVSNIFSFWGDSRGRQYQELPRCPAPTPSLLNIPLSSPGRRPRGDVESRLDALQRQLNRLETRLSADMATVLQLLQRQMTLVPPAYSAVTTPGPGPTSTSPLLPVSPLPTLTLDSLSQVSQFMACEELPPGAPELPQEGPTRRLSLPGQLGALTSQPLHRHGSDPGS

SMILES	hERG current change (%, negative = inhibition) at 1uM [%]
COc1ccccc1Nc1nc(N)nc(CN2CCC(Cc3ccccc3)CC2)n1	-95.7
Cc1nc2scc(C)n2c(=O)c1S(=O)(=O)Nc1ccc(N2CCOCC2)cc1	5.65
O=C(NCC1(N2CCCCC2)CCCCC1)C1CC(=O)N(c2ccc3c(c2)OCCO3)C1 (stereo not shown)	14.3
CCOC(=O)C1CCN(S(=O)(=O)c2ccc(Br)c(OCC)c2)CC1	0.854
COc1ccc(NS(=O)(=O)c2ccc(O)c(C(=O)OCC(=O)N3CC(C)OC(C)C3)c2)cc1 (stereo not shown)	12.3
O=c1c2ccccc2[nH]c(=S)n1CCCN1CCN(c2ccccc2)CC1	14
CCOC(=O)N1CCN(CC(=O)Nc2c(C(=O)OC)[nH]c3ccccc23)CC1	7.01
C=CCn1c(SCC(=O)Nc2cccnc2Cl)nnc1-c1ccc(C(C)(C)C)cc1	9.68
COc1cccc(CN2C(=O)[C@H]3Cc4c([nH]c5ccccc45)C(C)(C)N3C2=O)c1	15.2
COc1ccccc1CNC(=O)C1CCN(Cc2nc(-c3cccc(Cl)c3)oc2C)CC1	-68.3
CCOC(=O)C1(CCOc2ccccc2)CCN(Cc2ccncc2)CC1	-23.5
CCN(CC)CCN1C(=O)c2ccccc2NC1c1ccc(C)cc1 (stereo not shown)	-48.3
Cc1cccc(OC(=O)NCCOC(=O)N(O)c2ccc(Cl)cc2)c1	1.04
COc1ccc(N2CCN(C(=O)c3ccc(N4CCCCS4(=O)=O)cc3)CC2)cc1	10.7
COc1ccc(/C=N/N2CCN(C3c4ccccc4-c4ccccc43)CC2)cc1OC	12.9
CN1CCCCc2c1nc1ccccc1c2N.O=C(O)c1cncc(Br)c1	-79.7
COc1ccc(CN2CCC(CO)(CCOc3ccccc3)CC2)c(OC)c1C	-81.6
O=C(c1ccc2c(=O)n(Cc3ccccc3Cl)c(=S)[nH]c2c1)N1CCOCC1	13
O=C(N=C1SC2CS(=O)(=O)CC2N1CCc1ccccc1)C1CC1 (stereo not shown)	9.32
CCC(=O)Nc1ccc(N2CCN(C(=O)c3cccs3)CC2)cc1	3.02
O=C(CN1CCN(c2ccccc2O)CC1)Nc1ccc([N+](=O)[O-])cc1Br	7.54
Cc1oc(-c2ccccc2Cl)nc1CN1CCCN(C(=O)c2ccco2)CC1	-21.4
